Screening results: PubChem, several laboratories
Tat transport – inhibitors of E. coli Tat protein transport; E. coli MC4100 TorA-mCherry Tat export, fluorescence; inhibition, % at 10 µM; 340,000 tested, 0.036% active;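 active = mean replicate inhibition at least 50% and at least half of replicates individually reaching 50%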;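 also: exported cargo escapes ClpAP degradation while cytoplasmic cargo is degraded and loses fluorescence; 0% = median of neutral control wells and 100% = median of NaSCN control wells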
E coli growth-1 – reduces bacterial viability in AddAB counter-screen; E. coli V3065 growth, OD600 absorbance, 18 h; AID 449728; 330,000 tested, 0.27% active; inhibition, % at 11.9 µM;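 active = inhibition above the campaign's mean inhibition across all tested compounds plus 3 SD, cut at about 9.9% in these data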;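 also: uninfected addAB+ strain grown without phage in ampicillin broth; 0% = DMSO wells and 100% = ciprofloxacin 0.95 µg/ml wells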
phage Ecoli inh – E. coli growth loss with phage present; growth absorbance; inhibition, % at 11.9 µM; 360,000 tested, 0.26% active; in the data active = inhibition above about 11%
AddAB inh – less growth of phage-infected E. coli with AddAB. E. coli expressing H. pylori AddAB, absorbance growth. inhibition, % at 11.9 µM. AID 435030. 330,000 tested, 0.29% active; in the data active = inhibition above about 12%;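 also: 0% = vehicle wells of infected cells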
E coli growth-2 – inhibitors of Escherichia coli growth; OD600, 23 h; stronger effect = lower value; OD600 absorbance (no concentration beside the values); 330,000 tested, 0.21% active; AID 1053175;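 active = OD600 absorbance below the run mean of sample wells minus 3.6 SD, in any replicate, cut at about 0.56 in these data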
AddAB confirm – growth loss of T4-infected E. coli expressing H. pylori AddAB, confirmed; AID 488942; E. coli V3065 expressing H. pylori AddAB, T4 phage, OD; T4 phage with gene 2 nonsense mutations; shares compounds with AddAB inh; 880 tested, 64% active; inhibition, % at 11.9 µM;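 active = mean inhibition above a set limit taken from the earlier primary screen, cut at about 13% in these data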;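 also: higher means less bacterial growth since AddAB block lets phage replicate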
RecBCD counter – reduces growth of phage-infected RecBCD+ E. coli, AddAB inhibitor counter-screen | shares compounds with AddAB inh | E. coli V66 + mutant T4 phage, OD growth | inhibition, % at 11.9 µM | 880 tested, 73% active | AID 488955;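 active = mean inhibition above the mean of solvent-only control wells plus 3 SD, cut at about 4% in these data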;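 also: optical density read after an 18 h incubation at 37 °C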
Bact viability – reduces bacterial viability, AddAB inhibitor counter-screen. shares compounds with AddAB inh. absorbance (AddAB counterscreen). inhibition, % at 11.9 µM. 880 tested, 35% active. AID 488956; in the data active = inhibition above about 25%
RecBCD conf – confirmation: growth loss of phage-infected RecBCD+ E. coli (RecBCD inhibitor screen); shares compounds with phage Ecoli inh; E. coli V66 + T4 2- phage, growth OD; inhibition, % at 11.9 µM; 890 tested, 45% active;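 active = mean inhibition over triplicates exceeding the hit threshold derived in the original primary screen, cut at about 11% in these data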
Ecoli viability – inhibits E. coli viability, flagging RecBCD hits as nonselective; shares compounds with phage Ecoli inh; 890 tested, 29% active; inhibition, % at 11.9 µM; absorbance (OD) growth; AID 651983; in the data active = inhibition above about 20%;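 also: E. coli strain V66 grown with compound alone and no phage infection; 0% = bacteria with DMSO vehicle only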
AddAB counter – growth loss of phage-infected AddAB E. coli, RecBCD counter-screen | shares compounds with phage Ecoli inh | E. coli expressing H. pylori AddAB + T4 phage, OD growth; gene 2 mutant T4, recBCD-deleted host | inhibition, % at 11.9 µM | 890 tested, 45% active;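 active = mean inhibition above the solvent-only control wells' mean plus 3 SD, cut at about 22% in these data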;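 also: higher means less bacterial growth from phage killing when AddAB is blocked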
Starred values were filed as active, the others as inactive; / = no result shown; ! = a repeat was not active. The list is not random: actives were taken first. Their share in the collection is about 0.5%.

SMILES | Tat transport | E coli growth-1 | phage Ecoli inh | AddAB inh | E coli growth-2 | others
Oc1cc(Cl)ccc1Oc1ccc(Cl)cc1Cl | 137* | 98* | 97* | 97* | 0.046* | RecBCD conf=99*;Ecoli viability=100*;AddAB counter=99*
COCCNC(=O)Cn1cc(C(=O)c2ccccc2F)c2ccccc21 | -1 | -1 | 44* | -2 | 0.65 | RecBCD conf=-2;Ecoli viability=-2;AddAB counter=-3
CN(C)[C@@H]1C(=O)C(C(N)=O)=C(O)[C@@]2(O)C(=O)C3=C(O)c4c(O)cccc4[C@@](C)(O)C3[C@H](O)C12 (stereo partly specified) | 150*! | 0 | 98* | 0 | / | RecBCD conf=101*;Ecoli viability=102*;AddAB counter=102*
COC(=O)C1=C(c2c(C)noc2C)CC2CCC1N2C(=O)N1CCCC1 (stereo unspecified) | / | / | / | / | 0.62
CC1OCC(C[N+](C)(C)C)O1 (stereo unspecified) | / | / | / | / | 0.67
CCC(C)C(NC(=O)CCCNC(=O)CCC(=O)OC1O[C@H]2OC3(C)CC[C@H]4[C@H](C)CCC(C1C)C24OO3)C(=O)O (stereo partly specified) | 5 | 4 | 5 | 3 | /
Oc1ccc(Cl)c(Cl)c1Cl | -3 | -1 | 3 | 0 | 0.52*
CC(=Cc1ccccc1)CC1=C(C)C2(CC2)[C@@](C)(O)C(O)C1=CCO (stereo partly specified) | / | / | / | / | 0.69
Oc1cc(Cl)c(Cl)c(Cl)c1Cl | -9 | / | 13* | / | / | RecBCD conf=14*;Ecoli viability=19;AddAB counter=17
O=C(c1ccc(N2CCCCC2)c([N+](=O)[O-])c1)N1CCC2(CC1)OCCO2 | 4 | 0 | 2 | 5 | 0.52*
Nc1nonc1C(=O)N/N=C/c1ccc([N+](=O)[O-])o1 | -16 | 8 | 18* | 17* | / | AddAB confirm=99*;RecBCD counter=6.7*;Bact viability=16;RecBCD conf=8;Ecoli viability=5;AddAB counter=61*
N/C(=N\[N+](=O)[O-])N/N=C/c1ccc(O)cc1 | 0 | 1 | 2 | 1 | /
CN(C)[C@@H]1C(=O)C(C(N)=O)=C(O)[C@@]2(O)C(=O)C3=C(O)c4c(O)ccc(Cl)c4[C@@](C)(O)[C@H]3C[C@@H]12 | 163* | 81* | 91* | 79* | / | AddAB confirm=99*;RecBCD counter=95*;Bact viability=99*;RecBCD conf=97*;Ecoli viability=102*;AddAB counter=100*
COC(=O)C1=COC(C)C2CN3CCC4(C(=O)Nc5ccccc54)C3CC12 (stereo unspecified) | 3 | -2 | 11* | 1 | 0.74 | RecBCD conf=-2;Ecoli viability=0;AddAB counter=2
COC(=O)C1=C(c2ccc(F)cc2OCc2ccccc2)CC2CCC1N2C(=O)N1CCC(O)CC1 (stereo unspecified) | / | / | / | / | 0.7
CNS(=O)(=O)c1ccc(N=Cc2c(O)n(-c3ccc(C)cc3)c(=O)[nH]c2=O)cc1 | -7 | 1 | 0 | 1 | 0.7
CN(C)C1C(=O)C(C(N)=O)=C(O)C2(O)C(=O)C3=C(O)c4c(O)cccc4C(C)(O)C3CC12 (stereo unspecified) | 147* | 94* | / | 85* | / | AddAB confirm=94*;RecBCD counter=93*;Bact viability=92*
CC(C)CC(N(C)C)C1(c2ccc(Cl)cc2)CCC1 (stereo unspecified) | -6 | 27*! | 2 | 37*! | 0.52*! | AddAB confirm=100*;RecBCD counter=3;Bact viability=67*
COC(=O)C1=C(c2ccc(C(C)=O)cc2)CC2CCC1N2C(=O)NCc1ccco1 (stereo unspecified) | / | / | / | / | 0.6
CN(C)[C@@H]1C(=O)C(C(N)=O)=C(O)[C@@]2(O)C(=O)C3=C(O)c4c(O)cccc4[C@@](C)(O)C3C[C@@H]12 (stereo partly specified) | 147* | 100* | 102* | 94* | / | AddAB confirm=101*;RecBCD counter=101*;Bact viability=101*;RecBCD conf=101*;Ecoli viability=102*;AddAB counter=101*
Cc1cc2c(C(C)C)c(O)c(O)c(C=O)c2c(O)c1-c1c(C)cc2c(C(C)C)c(O)c(O)c(C=O)c2c1O | / | / | 15* | / | / | RecBCD conf=5;Ecoli viability=5;AddAB counter=7
COC(=O)C1=C(c2ccc(C(C)=O)cc2)CC2CCC1N2C(=O)N1CCC(O)CC1 (stereo unspecified) | / | / | / | / | 0.71
COC(=O)C1=C(c2ccccc2OCc2ccccc2)CC2CCC1N2C(=O)NCc1ccc(OC)cc1 (stereo unspecified) | / | / | / | / | 0.71
CC(Cc1ccccc1)NC(=O)CCCCC(=O)NC(C)Cc1ccccc1 (stereo unspecified) | 1 | 0 | 14* | 0 | / | RecBCD conf=-3;Ecoli viability=-2;AddAB counter=-2
CCCCCCC[n+]1ccc(-c2cc[n+](CCCCCCC)cc2)cc1 | -3 | 25* | 19* | 31* | 0.54 | AddAB confirm=6;RecBCD counter=19*;Bact viability=10;RecBCD conf=9;Ecoli viability=13;AddAB counter=5
SMILES | Tat transport | E coli growth-1 | phage Ecoli inh | AddAB inh | E coli growth-2 | others
O=[N+]([O-])c1ccc(N2CCOCC2)c2c1no[n+]2[O-] | / | / | 17* | / | / | RecBCD conf=11;Ecoli viability=13;AddAB counter=98*
C[n+]1ccc(-c2cc[n+](C)cc2)cc1 | -5 | 10* | 22* | 12 | 0.66 | RecBCD conf=13*!;Ecoli viability=13;AddAB counter=21*
CN(C)c1ccc(/C=C/c2cc[n+](C)c3ccccc23)cc1 | -299 | / | 0 | / | /
COC12C(COC(N)=O)C3=C(C(=O)C(C)=C(N)C3=O)N1CC1C2N1C (stereo unspecified) | 80* | 99* | 82* | 94* | 0.053* | AddAB confirm=98*;RecBCD counter=89*;Bact viability=99*;RecBCD conf=94*;Ecoli viability=94*;AddAB counter=96*
COc1cc(CNCCc2ccc3c(c2)OCO3)ccc1O | -12 | 2 | 5 | 5 | 0.66
O=[N+]([O-])c1c(Cl)c(Cl)c(Cl)c(Cl)c1Cl | -5 | / | 1 | / | /
CCc1nnc(NS(=O)(=O)c2ccc(N=Cc3c(O)n(-c4ccc(Cl)cc4)c(=O)[nH]c3=O)cc2)s1 | -8 | 8 | 12* | 9 | 0.61 | RecBCD conf=4;Ecoli viability=2;AddAB counter=20
CN(C)c1ccc(C=Cc2cc[n+](C)c3ccccc23)cc1 | / | / | / | / | 0.39*
O=[N+]([O-])c1ccc(N2CCOCC2)c2cccnc12 | -2 | 2 | 4 | 2 | 0.69
Cc1nn(Cc2ccccc2)c(C)c1C(=O)NCc1ccccc1 | 55* | 1 | 1 | 2 | 0.68
COC(=O)C1=C(c2ccc(OC)c(OC)c2)CC2CCC1N2C(=O)N1CCOCC1 (stereo unspecified) | / | / | / | / | 0.67
Cc1c2ccncc2c(C)c2c1[nH]c1ccccc12 | -10 | 14* | / | 13* | 0.42* | AddAB confirm=9;RecBCD counter=0;Bact viability=11
COC(=O)C1=C(c2ccc3ccccc3c2)CC2CCC1N2C(=O)NCc1ccc(C(F)(F)F)cc1 (stereo unspecified) | / | / | / | / | 0.76
Cc1cc(O)ccc1Cl | / | / | 2 | / | /
COC(=O)C1=C(c2cc3ccccc3o2)CC2CCC1N2C(=O)N1CCC(C)CC1 (stereo unspecified) | / | / | / | / | 0.69
Cc1cccc(-n2c(/C=C/c3ccc([N+](=O)[O-])o3)nc3ccccc3c2=O)c1 | -4 | 3 | 2 | 5 | 0.65
CN(C)[C@@H]1C(=O)C(C(N)=O)=C(O)[C@@]2(O)C(=O)C3=C(O)c4c(O)cccc4[C@@](C)(O)[C@H]3C[C@@H]12 | / | -1 | / | -1 | /
COC(=O)C1=C(c2ccccc2)CC2CCC1N2C(=O)NCc1ccc(C(F)(F)F)cc1 (stereo unspecified) | / | / | / | / | 0.7
CC1CCCC(=O)CCCC=Cc2cc(O)cc(O)c2C(=O)O1 (stereo unspecified) | / | / | / | / | 0.67
